Results from PMC7819943, “Rice protein-binding microarrays: a tool to detect cis-acting elements near promoter regions in rice”.
Over roughly 39,000 sequences, “fluorescence intensity (a.u.)” has its median near 4,300; the highest 2% begin near 39,000. This is one part of a sample in which the highest values are shown more often than they occur.

Biological target: T1, OsSMF1 (Oryza sativa, UniProt Q6ZLB0 1-436)
T1 sequence: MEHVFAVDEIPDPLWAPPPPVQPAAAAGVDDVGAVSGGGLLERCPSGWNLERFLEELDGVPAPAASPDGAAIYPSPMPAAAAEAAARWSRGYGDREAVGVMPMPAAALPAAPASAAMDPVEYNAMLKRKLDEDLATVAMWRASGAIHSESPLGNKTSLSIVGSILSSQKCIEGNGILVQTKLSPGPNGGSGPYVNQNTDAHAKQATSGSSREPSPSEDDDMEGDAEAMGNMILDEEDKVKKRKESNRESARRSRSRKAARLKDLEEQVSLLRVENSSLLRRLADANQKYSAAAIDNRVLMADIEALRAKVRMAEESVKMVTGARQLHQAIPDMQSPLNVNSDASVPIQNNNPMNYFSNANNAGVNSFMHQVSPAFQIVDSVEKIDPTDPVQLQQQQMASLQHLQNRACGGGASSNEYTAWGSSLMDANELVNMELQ
Assay: protein-binding microarray (RPBM); PBS, 2% BSA, 51.3 ng/ul salmon testes DNA, 50 uM zinc acetate, 200 nM TF, 25 C, 1 h; high values mean tight binding
Conditions: protein: recombinant; tags: N-terminal polyhistidine and DsRed monomer fusion (pET32a); chain copies: 2; label: CyDye5-dUTP incorporated in the synthesized complementary strand; 3' TTTTT single-stranded linker to array surface; dsDNA, one strand shown
Summary of the method: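 Ni–NTA purification followed expression in E. coli BL21-CodonPlus of transcription factors fused N-terminally to a polyhistidine tag and DsRed. At 200 nM in PBS with 2% BSA, salmon testes DNA and 50 µM zinc acetate, the protein was incubated for 1 h at 25 °C with a custom Agilent array that had been primer-extended with Cy5-dUTP and blocked with 2% BSA. After washing, the array was read on an Axon 4000B scanner. The binding signal is per-feature fluorescence intensity in arbitrary units.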

Which binding signal does the source give for “AATTATCTTGAAGCACCTCAACTCAACCTGATGTCATACACGGAGTCACCTAGTGCAG” here?
The binding signal was 4390 fluorescence intensity (a.u.).

“TGCAGATGGTGCTGTGAAAGCTCTTGAACAGCAGGAAGGTCGGAGTCACCTAGTGCAG” was tested. Which binding signal did it give?
The binding signal was 43400 fluorescence intensity (a.u.).

How did the binding signal turn out when “TGGTGCGCTCGTTAAGCCAGCTCGGTTTATGTTAGATCATCGGAGTCACCTAGTGCAG” was run?
Its binding signal is 3210 fluorescence intensity (a.u.).

Which binding signal does the source give for “CGTACGGATATGCCCACGTGGCGAAGTCCCACGACGCCACCGGAGTCACCTAGTGCAG” here?
The binding signal was 9930 fluorescence intensity (a.u.).

With “AAGTGCCTACCAAGCCAGCATCGTGTCATAGCCGGAGCATCGGAGTCACCTAGTGCAG” as the sequence, how does the binding signal read?
The binding signal was 3730 fluorescence intensity (a.u.).

For “CGCAGCAAGCGTCACGTCACCAACTGTTTGCTCCAACTGTCGGAGTCACCTAGTGCAG”, which binding signal is on record?
Its binding signal is 9370 fluorescence intensity (a.u.).

Which binding signal does the source give for “CTATTTGTGTCTTGTGTACTTCAACGTCTTCCTCTTATGACGGAGTCACCTAGTGCAG” here?
The binding signal was 3680 fluorescence intensity (a.u.).

How did the binding signal turn out when “TCACATCCACGTATATTCCCTTCCCCTTCTCCAACCTTTCCGGAGTCACCTAGTGCAG” was run?
Its binding signal is 9390 fluorescence intensity (a.u.).

With “AGTAACCGACTCCTTTCCAACGTGTTCCCCACGAAGCCGGCGGAGTCACCTAGTGCAG” as the sequence, how does the binding signal read?
Its binding signal is 4560 fluorescence intensity (a.u.).

How did the binding signal turn out when “GCAGGAGCAAAGCGCTTACTTTTGCCTCACACTGTATAGTCGGAGTCACCTAGTGCAG” was run?
Its binding signal is 45400 fluorescence intensity (a.u.).

With “CATCACACCCACTTGTCCGCACACAAGAAGAGACCAGCTACGGAGTCACCTAGTGCAG” as the sequence, how does the binding signal read?
Its binding signal is 50600 fluorescence intensity (a.u.).

“CACTCCCATTCCCATCCTCCACATCCCGCGCCATCGACCTCGGAGTCACCTAGTGCAG” was tested. Which binding signal did it give?
The binding signal was 3400 fluorescence intensity (a.u.).

How did the binding signal turn out when “TACGGAACCTGTAATTTGTTTTGTTATTAGTCTACATTTACGGAGTCACCTAGTGCAG” was run?
Its binding signal is 45800 fluorescence intensity (a.u.).

Which binding signal does the source give for “TAAGATCACCTATAGATATATCATTCCAAGTCATAGATTGCGGAGTCACCTAGTGCAG” here?
Its binding signal is 6060 fluorescence intensity (a.u.).

With “GAGGGGCGCGGGCGCCGAGCTCCATCTGGCGAGCAGGGTACGGAGTCACCTAGTGCAG” as the sequence, how does the binding signal read?
Its binding signal is 42200 fluorescence intensity (a.u.).

With “AGACCACATAGAATGGAAGCGTCATCAGTTTCCACGCAATCGGAGTCACCTAGTGCAG” as the sequence, how does the binding signal read?
Its binding signal is 6480 fluorescence intensity (a.u.).

“GCGTGGTGCTGGTCTCCAAGGATCCCGACAACATCCGCGACGGAGTCACCTAGTGCAG” was tested. Which binding signal did it give?
The binding signal was 5380 fluorescence intensity (a.u.).

Which binding signal does the source give for “CCTTCCGTTCGACGCGACACGCGAGTCATTGCTGCCACCACGGAGTCACCTAGTGCAG” here?
The binding signal was 3680 fluorescence intensity (a.u.).

For “TCACGAGCCGACACGTGTCTCCTGACGTGGTACCCTTTCCCGGAGTCACCTAGTGCAG”, which binding signal is on record?
The binding signal was 21900 fluorescence intensity (a.u.).

For “CCGACAAAAGATGGTTTCTCCATCAGTGAAGACACAATGTCGGAGTCACCTAGTGCAG”, which binding signal is on record?
Its binding signal is 19500 fluorescence intensity (a.u.).

How did the binding signal turn out when “AAACCCGGAGAGAGTGGTGTTCGTGGACGTCACCCCATTTCGGAGTCACCTAGTGCAG” was run?
Its binding signal is 4440 fluorescence intensity (a.u.).

For “CTAATATATTGACGTGTAATTCTTTTGTGTGTTTGTGAAACGGAGTCACCTAGTGCAG”, which binding signal is on record?
Its binding signal is 6530 fluorescence intensity (a.u.).

“GCTGCTCTCTTTCCTCTCTTCTCTCTCTGTTTTCTCTCCTCGGAGTCACCTAGTGCAG” was tested. Which binding signal did it give?
The binding signal was 18500 fluorescence intensity (a.u.).

“ACACTCTCGATGTATAGATTCACCCACGAGATGATGTGGCCGGAGTCACCTAGTGCAG” was tested. Which binding signal did it give?
The binding signal was 6570 fluorescence intensity (a.u.).

For “CCTCCGCCTTGTCCGCGTCCACGTCCACGGCCGCCGCCACCGGAGTCACCTAGTGCAG”, which binding signal is on record?
The binding signal was 6310 fluorescence intensity (a.u.).

Which binding signal does the source give for “CCAATTTCCGACTTCATGAGATTTATGTCTTTGTGGTCAGCGGAGTCACCTAGTGCAG” here?
The binding signal was 3210 fluorescence intensity (a.u.).

How did the binding signal turn out when “TTTATTAATATATATATATATATATATATATATATATATACGGAGTCACCTAGTGCAG” was run?
The binding signal was 7400 fluorescence intensity (a.u.).

With “AGAGGCGAAATCGCGGCTACGGAGGCGGCGGCGGTGGCGGCGGAGTCACCTAGTGCAG” as the sequence, how does the binding signal read?
Its binding signal is 3390 fluorescence intensity (a.u.).

How did the binding signal turn out when “CAGACGGATTATGTAATTTGTTTTATTATTAATTAGTCTACGGAGTCACCTAGTGCAG” was run?
Its binding signal is 3890 fluorescence intensity (a.u.).

“AGTTGTGATGTCGCCACGTTGGCGGCCGGCGACTGCGCCACGGAGTCACCTAGTGCAG” was tested. Which binding signal did it give?
Its binding signal is 12000 fluorescence intensity (a.u.).

With “GCAGTAGACACGACGTACTTGTCAATGGTGAGGCATTTATCGGAGTCACCTAGTGCAG” as the sequence, how does the binding signal read?
Its binding signal is 3350 fluorescence intensity (a.u.).

For “TGCTGCCTTTATCATCACCAAGAGCCACTACCTTGCCTTACGGAGTCACCTAGTGCAG”, which binding signal is on record?
The binding signal was 4370 fluorescence intensity (a.u.).

With “CGCCATCGCCAACGCCAACGCCTCCGCGGACTCCATTGTCCGGAGTCACCTAGTGCAG” as the sequence, how does the binding signal read?
Its binding signal is 3650 fluorescence intensity (a.u.).

For “GTAAGTTGAATGATGTCATATATTTAATTTTACGGTAAGTCGGAGTCACCTAGTGCAG”, which binding signal is on record?
Its binding signal is 6940 fluorescence intensity (a.u.).

For “TTTCTTTGGTTCAGCTGAACCATTATTTGTTGTTTTACTTCGGAGTCACCTAGTGCAG”, which binding signal is on record?
The binding signal was 40700 fluorescence intensity (a.u.).

“GGCTAGCCAGCGACCGACCGGCGGCCACCGTGGCGGGATTCGGAGTCACCTAGTGCAG” was tested. Which binding signal did it give?
The binding signal was 4850 fluorescence intensity (a.u.).

With “CTTACCATCTCCCCAAGCGGGAGAGTGGACGTCATAATTTCGGAGTCACCTAGTGCAG” as the sequence, how does the binding signal read?
The binding signal was 45700 fluorescence intensity (a.u.).

“GGGCCCCACAACCACCCCATAAATAAAGCAACACAACAACCGGAGTCACCTAGTGCAG” was tested. Which binding signal did it give?
The binding signal was 53000 fluorescence intensity (a.u.).

Which binding signal does the source give for “TGTCCATGGTTTGTTGCTGCTGCGGTGGCACCAGTGCTGCCGGAGTCACCTAGTGCAG” here?
The binding signal was 7940 fluorescence intensity (a.u.).

Which binding signal does the source give for “TTTTATTTCATTATATGATCCCATCAAATATAAATTAGCACGGAGTCACCTAGTGCAG” here?
Its binding signal is 48500 fluorescence intensity (a.u.).

“TCACTTCTCTCCTCCACATGTGCATACAACTGACTTATAACGGAGTCACCTAGTGCAG” was tested. Which binding signal did it give?
Its binding signal is 4660 fluorescence intensity (a.u.).

With “TTGAATTGCCATTACAAGCAGAAACTGGGTAGCCCAGCAGCGGAGTCACCTAGTGCAG” as the sequence, how does the binding signal read?
The binding signal was 14600 fluorescence intensity (a.u.).

“CATGCCAGGTCAGTCGGCATCCATGAAGACTGCACTGCACCGGAGTCACCTAGTGCAG” was tested. Which binding signal did it give?
The binding signal was 42600 fluorescence intensity (a.u.).

“CATATTATAAAATGTTGTGCTAATTATTATCGGTGTATATCGGAGTCACCTAGTGCAG” was tested. Which binding signal did it give?
Its binding signal is 22300 fluorescence intensity (a.u.).
